Reference: article PMC10812921, “Transcriptional Coactivator BOB1 (OBF1, OCA-B) Modulates the Specificity of DNA Recognition by the POU-Domain Factors OCT1 and OCT2 in a Monomeric Configuration”

Key:
POU1 (OCT1 POU domain) = POU1 (OCT1 POU domain) (human, UniProt P14859 260-458); assay: EMSA-SELEX-seq; no BOB1; 20 mM Tris-HCl pH 7.6, 140 mM NaCl, 10% glycerol, 0.5 mM EDTA, 0.05% Triton X-100, 0.1 mg/mL BSA, 0.1 mg/mL poly(dI-dC), 5 mM DTT, room temperature, 20 min; high values mean tight binding; conditions: protein: recombinant; dsDNA, one strand shown
Chain of POU1 (OCT1 POU domain) (P14859 260-458): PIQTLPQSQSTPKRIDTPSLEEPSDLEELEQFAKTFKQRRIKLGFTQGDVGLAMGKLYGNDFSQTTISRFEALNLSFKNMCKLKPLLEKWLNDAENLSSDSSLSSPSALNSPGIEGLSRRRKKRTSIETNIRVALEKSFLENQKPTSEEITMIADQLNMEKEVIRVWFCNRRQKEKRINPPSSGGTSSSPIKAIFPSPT
Summary of the method: (§1)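 Tagged POU-domain proteins were produced in E. coli BL21, purified under denaturing conditions and renatured before use. They were mixed at 30 ng with 300 ng of a PCR-amplified double-stranded random 35-nt library, with or without 28 ng coactivator protein, in 20 μL Tris–HCl pH 7.6 binding buffer, incubating 20 min at RT. Complexes cut from native 6% PAGE were eluted and PCR-amplified over four rounds, then sequenced by Illumina, with binding preference taken as the percentage of sequenced 8-mers matching a motif pattern.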

POU2 (OCT2 POU domain) = molecular target: T1, POU2 (OCT2 POU domain) (human, UniProt P09086 175-386); assay: as above; conditions: protein: recombinant; dsDNA, one strand shown
T1 sequence: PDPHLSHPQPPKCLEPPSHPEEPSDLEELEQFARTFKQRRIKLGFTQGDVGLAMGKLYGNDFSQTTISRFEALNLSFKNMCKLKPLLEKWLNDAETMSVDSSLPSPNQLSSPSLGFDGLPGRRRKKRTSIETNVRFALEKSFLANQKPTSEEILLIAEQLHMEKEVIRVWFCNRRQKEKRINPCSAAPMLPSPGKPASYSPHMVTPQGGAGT
Summary of the method: as §1

[1] = molecular target: POU1 (OCT1 POU domain);BOB1 (OBF1, OCA-B) (human;human, UniProt P14859;Q16633 260-458;1-256, |); assay: EMSA-SELEX-seq; with BOB1 (ternary complex band); 20 mM Tris-HCl pH 7.6, 140 mM NaCl, 10% glycerol, 0.5 mM EDTA, 0.05% Triton X-100, 0.1 mg/mL BSA, 0.1 mg/mL poly(dI-dC), 5 mM DTT, room temperature, 20 min; high values mean tight binding; conditions: protein: recombinant;recombinant; copies: 1;1; dsDNA, one strand shown
Summary of the method: as §1

[2] = molecular target: T2, POU2 (OCT2 POU domain);BOB1 (OBF1, OCA-B) (human;human, UniProt P09086;Q16633 175-386;1-256, |); assay: as above; conditions: protein: recombinant;recombinant; copies: 1;1; dsDNA, one strand shown
T2 sequence 1: T1 sequence
T2 sequence 2: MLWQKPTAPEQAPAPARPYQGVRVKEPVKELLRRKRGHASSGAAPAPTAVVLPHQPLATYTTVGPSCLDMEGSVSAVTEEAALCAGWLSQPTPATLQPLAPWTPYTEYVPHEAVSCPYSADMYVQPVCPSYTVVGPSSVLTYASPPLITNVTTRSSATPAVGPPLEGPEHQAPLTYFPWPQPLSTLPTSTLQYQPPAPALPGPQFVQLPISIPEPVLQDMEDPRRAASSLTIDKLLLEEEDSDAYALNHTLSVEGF
Summary of the method: as §1

Row | Sequence | binding signal (POU1 (OCT1 POU domain)) | binding signal (POU2 (OCT2 POU domain)) | binding signal [1] | binding signal [2]
1 | AGGTTAAC | 0.032 % of ANNNNAAN 8-mers | 0.0293 % of ANNNNAAN 8-mers | 0.0324 % of ANNNNAAN 8-mers | 0.0338 % of ANNNNAAN 8-mers
2 | AAGTCAAC | 0.0256 % of ANNNNAAN 8-mers | 0.0236 % of ANNNNAAN 8-mers | 0.0308 % of ANNNNAAN 8-mers | 0.0272 % of ANNNNAAN 8-mers
3 | ATTGGAAC | 0.0313 % of ANNNNAAN 8-mers | 0.0426 % of ANNNNAAN 8-mers | 0.0304 % of ANNNNAAN 8-mers | 0.0388 % of ANNNNAAN 8-mers
4 | ACCAGAAT | 0.032 % of ANNNNAAN 8-mers | 0.0437 % of ANNNNAAN 8-mers | 0.0293 % of ANNNNAAN 8-mers | 0.0363 % of ANNNNAAN 8-mers
5 | AGTGAAAA | 0.0698 % of ANNNNAAN 8-mers | 0.0685 % of ANNNNAAN 8-mers | 0.0956 % of ANNNNAAN 8-mers | 0.0685 % of ANNNNAAN 8-mers
6 | AAGTTAAA | 0.0858 % of ANNNNAAN 8-mers | 0.0857 % of ANNNNAAN 8-mers | 0.0901 % of ANNNNAAN 8-mers | 0.071 % of ANNNNAAN 8-mers
7 | AGCGAAAA | 0.0389 % of ANNNNAAN 8-mers | 0.0386 % of ANNNNAAN 8-mers | 0.0418 % of ANNNNAAN 8-mers | 0.033 % of ANNNNAAN 8-mers
8 | AGTGGAAA | 0.0542 % of ANNNNAAN 8-mers | 0.0512 % of ANNNNAAN 8-mers | 0.0718 % of ANNNNAAN 8-mers | 0.052 % of ANNNNAAN 8-mers
9 | AGCTAAAA | 0.0282 % of ANNNNAAN 8-mers | 0.038 % of ANNNNAAN 8-mers | 0.0425 % of ANNNNAAN 8-mers | 0.0338 % of ANNNNAAN 8-mers
10 | ACGCGAAA | 0.0179 % of ANNNNAAN 8-mers | 0.0265 % of ANNNNAAN 8-mers | 0.0211 % of ANNNNAAN 8-mers | 0.0314 % of ANNNNAAN 8-mers
11 | ACACGAAA | 0.0332 % of ANNNNAAN 8-mers | 0.027 % of ANNNNAAN 8-mers | 0.0386 % of ANNNNAAN 8-mers | 0.0215 % of ANNNNAAN 8-mers
12 | ACATCAAC | 0.0172 % of ANNNNAAN 8-mers | 0.0253 % of ANNNNAAN 8-mers | 0.0211 % of ANNNNAAN 8-mers | 0.0281 % of ANNNNAAN 8-mers
13 | ATCAGAAC | 0.0214 % of ANNNNAAN 8-mers | 0.0242 % of ANNNNAAN 8-mers | 0.0238 % of ANNNNAAN 8-mers | 0.0371 % of ANNNNAAN 8-mers
14 | ATAAAAAG | 0.0915 % of ANNNNAAN 8-mers | 0.114 % of ANNNNAAN 8-mers | 0.0925 % of ANNNNAAN 8-mers | 0.0735 % of ANNNNAAN 8-mers
15 | ATGATAAC | 0.0339 % of ANNNNAAN 8-mers | 0.0489 % of ANNNNAAN 8-mers | 0.0332 % of ANNNNAAN 8-mers | 0.0479 % of ANNNNAAN 8-mers
16 | AAGGTAAG | 0.0416 % of ANNNNAAN 8-mers | 0.0478 % of ANNNNAAN 8-mers | 0.0468 % of ANNNNAAN 8-mers | 0.0545 % of ANNNNAAN 8-mers
17 | ATATAAAA | 0.103 % of ANNNNAAN 8-mers | 0.102 % of ANNNNAAN 8-mers | 0.101 % of ANNNNAAN 8-mers | 0.0702 % of ANNNNAAN 8-mers
18 | AAGCCAAG | 0.0271 % of ANNNNAAN 8-mers | 0.0184 % of ANNNNAAN 8-mers | 0.0168 % of ANNNNAAN 8-mers | 0.019 % of ANNNNAAN 8-mers
19 | AGCTTAAG | 0.029 % of ANNNNAAN 8-mers | 0.0391 % of ANNNNAAN 8-mers | 0.0379 % of ANNNNAAN 8-mers | 0.0355 % of ANNNNAAN 8-mers
20 | AGTACAAC | 0.0164 % of ANNNNAAN 8-mers | 0.0173 % of ANNNNAAN 8-mers | 0.0152 % of ANNNNAAN 8-mers | 0.0413 % of ANNNNAAN 8-mers
21 | ATTCCAAG | 0.045 % of ANNNNAAN 8-mers | 0.0512 % of ANNNNAAN 8-mers | 0.032 % of ANNNNAAN 8-mers | 0.0446 % of ANNNNAAN 8-mers
22 | ATCGAAAC | 0.0275 % of ANNNNAAN 8-mers | 0.0236 % of ANNNNAAN 8-mers | 0.0316 % of ANNNNAAN 8-mers | 0.0215 % of ANNNNAAN 8-mers
23 | AGGGAAAT | 0.549 % of ANNNNAAN 8-mers | 0.365 % of ANNNNAAN 8-mers | 0.963 % of ANNNNAAN 8-mers | 0.713 % of ANNNNAAN 8-mers
24 | AACCGAAT | 0.0412 % of ANNNNAAN 8-mers | 0.0363 % of ANNNNAAN 8-mers | 0.0324 % of ANNNNAAN 8-mers | 0.0487 % of ANNNNAAN 8-mers
25 | ATGGTAAC | 0.0454 % of ANNNNAAN 8-mers | 0.0621 % of ANNNNAAN 8-mers | 0.0316 % of ANNNNAAN 8-mers | 0.0429 % of ANNNNAAN 8-mers
26 | AGACAAAC | 0.0313 % of ANNNNAAN 8-mers | 0.0265 % of ANNNNAAN 8-mers | 0.0414 % of ANNNNAAN 8-mers | 0.0322 % of ANNNNAAN 8-mers
27 | ATACCAAA | 0.0397 % of ANNNNAAN 8-mers | 0.0541 % of ANNNNAAN 8-mers | 0.041 % of ANNNNAAN 8-mers | 0.038 % of ANNNNAAN 8-mers
28 | AAGACAAG | 0.0259 % of ANNNNAAN 8-mers | 0.0305 % of ANNNNAAN 8-mers | 0.0261 % of ANNNNAAN 8-mers | 0.0281 % of ANNNNAAN 8-mers
29 | ATAGCAAG | 0.032 % of ANNNNAAN 8-mers | 0.0363 % of ANNNNAAN 8-mers | 0.0394 % of ANNNNAAN 8-mers | 0.0454 % of ANNNNAAN 8-mers
30 | AAAATAAA | 0.153 % of ANNNNAAN 8-mers | 0.16 % of ANNNNAAN 8-mers | 0.148 % of ANNNNAAN 8-mers | 0.105 % of ANNNNAAN 8-mers
